Sampled rows, rich in hits. Any-hit rate of the full collection: about 12%.
Cycloheximide cs – affects cycloheximide protein synthesis inhibition readout, counter-screen; cell reporter, cycloheximide protein synthesis inhibition counterscreen; max response, %; hit rate 12% among 300,000; in the data active means max response mostly above about 13%, no sharp cut-off; inactive means mostly below about 14%; further: read at 38.3 µM for the half of the compounds with a filed dose; 0% is about no effect
Sm TGR block – blocks Schistosoma mansoni thioredoxin glutathione reductase; Q962Y6; purified TGR, DTNB reduction, TNB absorbance 405 nm; Potency, µM (series often up to 114 µM), for the others: at the highest dose activity change, negative = inhibition, most hits filed as inhibitors; hit rate 3% among 360,000; active means well fitted inhibition curve with a large enough effect; inconclusive means small, poorly fitted or top-dose-only effect; inactive means no such curve, though single readings can be large or run the other way; further: potency means the concentration at half of the fitted maximal effect; on the % scale 0 is the no-effect control and ±100 the full control effect; nearly all actives have a fitted effect of over 60% in size
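Kinetic colorimetric format: TGR-catalysed, NADPH-driven DTNB reduction monitored via TNB absorbance. Enzyme dispensed at 20 nM; compound exposure 15 min at room temperature before reaction start.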
Shiga inhibitor – Shiga toxin inhibition. inhibition, % at 38.7 µM. AID 2315. Vero cells, Shiga toxin protein synthesis inhibition reporter. hit rate 9.2% among 290,000; in the data active means inhibition mostly above about 28%, no sharp cut-off; inactive means mostly below about 43%; further: 0% is about no effect
FMDV inh – antivirals against foot and mouth disease virus. FMDV antiviral cell-based qHTS. Potency, µM (series often up to 57.9 µM), without a hit: top-dose activity change, negative = inhibition, most hits filed as inhibitors. hit rate 1.2% among 410,000. AID 1159524; calls by dose curve; tested in HEK293T cells; further: read-out not given here; potency means the concentration at half of the fitted maximal effect; on the % scale 0 is the no-effect control and ±100 the full control effect; nearly all actives have a fitted effect of over 45% in size
Active calls of the source: *; ? = inconclusive; . = not tested or not shown; + = active, no number.

SMILES	Cycloheximide cs	Sm TGR block	Shiga inhibitor	FMDV inh
CCc1ccc2nc(N3CCN(C(=O)C(C)(C)C)CC3)sc2c1	23*	-9%	55*	?
CCc1ccc(S(=O)(=O)ON2C(=O)c3ccccc3C2=O)cc1	1	1.4µM*	2	0%
Cc1cccc(NC(=O)CSc2ccc(-c3ccc4c(c3)OCO4)nn2)c1C	1	4%	22	2%
CCC(Sc1ncc(S(=O)(=O)c2ccc(Cl)cc2)c(=O)[nH]1)C(=O)Nc1ccc(OC)cc1 (stereo not given)	.	-5%	.	1%
CC(=O)Nc1sc(C)c(C)c1C(=O)OCCOc1ccccc1	48*	-4%	113*	0%
Cc1ccc(-c2nnc(SCC(=O)N3CCCC3)o2)cc1C	36*	-1%	72*	3%
CC(O)(COc1ccccc1)c1ccc2c(c1)CN(Cc1ccc3nsnc3c1)CCO2 (stereo not given)	.	.	.	-16%
Cc1cnc(SCC2CCCO2)nc1C1CCCN(Cc2cc3c(cc2Cl)OCO3)C1 (stereo not given)	.	.	.	-14%
S=C(NCCc1ccccc1)NCCc1ccccc1	51*	3%	57*	64%
c1ccc(-c2nnnn2-c2ccccc2)cc1	-2	5%	-7	-24%
Cc1cnccc1NC(=O)c1cccs1	-2	8%	-5	-12%
CC(C)(C)OC(=O)N1CCC(c2c(C(=O)N3CCN(c4ccccn4)CC3)cnn2-c2ccccc2Cl)CC1	.	15%	.	-21%
COc1cc2c(cc1OC)C(C(C(=O)N(CCc1ccc(OC)c(OC)c1OC)CCc1ccc(OC)c(OC)c1OC)c1ccccc1)=NCC2 (stereo not given)	11	.	18	-22%
CCN1C(=O)c2cccc3c(S(=O)(=O)NCc4ccco4)ccc1c23	23*	40µM*	18*	66%
CCc1ccccc1NC(=O)CSc1ccsc1[N+](=O)[O-]	4	-33%	10	?
O=C1c2ccccc2C(=O)N1CC#CCN1CCN(C(c2ccccc2)c2ccccc2)CC1	4	50µM*	-28	-38%
COc1ccccc1C1CN(Cc2cccc(C)n2)Cc2ccccc2O1 (stereo not given)	.	.	.	0%
CCCOc1ccc(N2C(=O)CC(N3CCN(c4ccccc4OC)CC3)C2=O)cc1 (stereo not given)	1	50µM*	-12	?
COCCNC(=O)/C(C#N)=C/C=C/c1ccccc1	17*	?	43	13%
O=C(Nc1ccc2nc(-c3ccc(Br)o3)[nH]c2c1)c1ccco1	24*	0%	74*	-15%
CCc1ccc(NCc2nc(-c3ccccc3)no2)cc1	31*	5%	47*	30%
Cc1cccc(NC(=O)c2cc(-c3cc(C)cc(C)c3O)n[nH]2)c1	13*	2%	40*	-10%
CCCCc1nn2c(=O)cc(COC(=O)c3cccc(NC(=O)CCc4ccccc4)c3)nc2s1	.	2%	.	-28%
CCN1C(=O)C2(c3ccccc31)c1c(oc3ccc(F)cc3c1=O)C(=O)N2CCCOC (stereo not given)	.	5%	.	-4%
COc1cc(OC)cc(C(=O)Nc2ccc3nc4n(c(=O)c3c2)CCCC4)c1	27*	-14%	70*	34%
SMILES	Cycloheximide cs	Sm TGR block	Shiga inhibitor	FMDV inh
CC(C)(C)c1ccccc1OCC(=O)Nc1ncn[nH]1	1	4%	-8	-23%
Cc1cc(C)c(Cn2c(=O)n(Cc3ccccc3)c(=O)c3c(C)c(C)sc32)c(C)c1	.	-6%	.	-17%
CCOC(=O)N1CCc2c(sc3c2c(=O)n(Cc2ccccc2)c(=O)n3CC(=O)Nc2ccccc2F)C1	.	-5%	.	-11%
CCOc1nc(-c2ccccc2)ccc1-c1noc(-c2cccnc2)n1	.	.	.	-11%
Cc1ccccc1OCC1Cc2c(nc(N)c(C#N)c2N)O1 (stereo not given)	29*	0%	58*	28%
COc1cccc(CNCCSc2nnnn2-c2ccccc2)c1OC	.	-1%	.	-12%
CCOc1cc(C2Nc3ccccc3C(=O)N2c2ccccc2)ccc1O (stereo not given)	19*	2%	43	46%
CSc1cccc(NC(=O)N2CCCC(CNS(=O)(=O)Cc3ccccc3)C2)c1 (stereo not given)	-1	0%	-11	16%
Cc1ccc(O)c(CP(=O)(c2ccccc2)c2ccccc2)c1	-1	8%	-1	-18%
O=c1c(-c2ccc3c(c2)OCCO3)coc2cc(O)cc(O)c12	37*	3%	73*	44%
CCCCC(=O)Nc1ccc(Br)cn1	22*	-8%	61	32%
CCc1ccccc1NC(=O)c1cc(-c2ccc(OC)cc2)on1	-1	-18%	1	-1%
COc1cccc2sc(/N=C/N(C)C)nc12	10*	-2%	50*	-4%
O=C1C(Cl)=C(NCCN2CCCCC2)C(=O)c2ccccc21	54*	22µM*	49*	40µM*
O=C(N/N=C/c1ccc[nH]1)c1ccccc1OCc1ccccc1Cl	15*	-10%	11	-27%
O=C1c2ccccc2-c2nnc(-c3ccc(F)cc3)cc21	42*	-22%	80*	-22%
COc1ccc2cc(C(c3nnnn3Cc3ccccc3)N3CCCCCC3)c(=O)[nH]c2c1 (stereo not given)	-2	20µM*	26	-11%
COc1cc(/C=C2\C(=O)N(c3cccc(C(=O)O)c3)N=C2C)ccc1OCc1ccccc1	.	.	.	45%
COc1ccc(NC(=O)C(=O)NCC2(c3ccccc3)CCCC2)c(OC)c1	.	-1%	.	-22%
COc1cccc(CNC(=O)CCCNC(=O)c2ccc(Cl)cc2)c1	18	22µM*	-10	-9%
ClC(Cl)(c1nnnn1-c1ccccc1)c1nnnn1-c1ccccc1	8	20µM*	-7	-11%
CCc1ccc(C2CC(=O)Nc3c2c(=O)n(C)c2ncnn32)cc1 (stereo not given)	.	3%	.	?
CC1SC(C)C(=O)N(CC(=O)NCc2ccc(F)cc2)C1=O (stereo not given)	13*	-2%	4	5%
Cn1c(C(=O)NCc2ccc(F)cc2)cc2cc(S(=O)(=O)N3CCCCC3)ccc21	.	8%	.	-35%
CCC(C(=O)Nc1nccs1)c1ccccc1 (stereo not given)	-1	-33%	10	-16%
SMILES	Cycloheximide cs	Sm TGR block	Shiga inhibitor	FMDV inh
O=C(NCCc1c[nH]c2ccccc12)C(=O)NCC1OCCCN1S(=O)(=O)c1ccc(F)cc1 (stereo not given)	-6	-15%	-5	?
Cc1ccnc(NC(c2ccccc2F)c2ccc3cccnc3c2O)c1 (stereo not given)	.	2.2µM*	.	-10%
O=C(O)/C=C\C(=O)Nc1cccc(NC(=O)c2ccccc2)c1	22*	.	52	-6%
CCCN(Cc1cccs1)C(=O)Nc1cc(C)cc(C)c1	.	-7%	.	-11%
Cc1oc2ccc(O)cc2c1C(=O)c1ccc([N+](=O)[O-])cc1	0	1%	4	35µM*
COC(=O)c1nnn(CC(=O)Nc2ccc(Br)c(C)c2)c1N	.	9%	.	-23%

Source: PubChem BioAssay (National Center for Advancing Translational Sciences (NCATS))
